From PubChem BioAssay (NCI)
About 83,000 compounds went through this panel and 20% of them were active in at least one assay; those are over-represented in the sample as a whole.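 The endpoint reported here, percent growth, reads 100 for growth as untreated, 0 for no net growth and -100 for all cells dead.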 Values without a mark were called inactive. Active and inactive are the calls of the source. How the source made its calls: active means growth percent below 10; inactive means the rest.

Assays:
Experiment in all cases: NCI-60 one-dose screen, 48 h (100 = growth as untreated, 0 = no growth, -100 = all killed)
Details in all cases: 10 µM unless noted
SR leukemia = system: SR leukemia
OVCAR-8 ovarian = system: OVCAR-8 ovarian
OVCAR-5 ovarian = system: OVCAR-5 ovarian
OVCAR-4 ovarian = system: OVCAR-4 ovarian
SK-OV-3 ovarian = system: SK-OV-3 ovarian
IGROV1 ovarian = system: IGROV1 ovarian
OVCAR-3 ovarian = system: OVCAR-3 ovarian
HS 578T breast = system: HS 578T breast
NCI/ADR-RES ovarian = system: NCI/ADR-RES ovarian
T-47D breast = system: T-47D breast
BT-549 breast = system: BT-549 breast
MDA-MB-435 melanoma = system: MDA-MB-435 melanoma
SW-620 colon = system: SW-620 colon
MCF7 breast = system: MCF7 breast
HCT-116 colon = system: HCT-116 colon
HCC-2998 colon = system: HCC-2998 colon
KM12 colon = system: KM12 colon

Compound | growth (SR leukemia) | growth (OVCAR-8 ovarian) | growth (OVCAR-5 ovarian) [%] | growth (OVCAR-4 ovarian) | growth (SK-OV-3 ovarian) [%] | growth (IGROV1 ovarian) [%] | growth (OVCAR-3 ovarian) | growth (HS 578T breast) [%] | growth (NCI/ADR-RES ovarian) | growth (T-47D breast) [%] | growth (BT-549 breast) [%] | growth (MDA-MB-435 melanoma) | growth (SW-620 colon) | growth (MCF7 breast) | growth (HCT-116 colon) | growth (HCC-2998 colon) | growth (KM12 colon)
COc1ccc2[nH]c(-c3ccccc3)c(/C=C(\C#N)S(=O)(=O)c3ccccc3)c2c1 | 2.79% (active) | 60.7% | 101 | 12.5% | 73.3 | 67 | 45.1% | 67.3 | 30.5% | 38.1 | 64.5 | 2.24% (active) | 35.6% | 26.2% | 31.4% | 68.4% | 33.4%
O=c1c2cc(F)ccc2sc2c(N3CCNCC3)nc3ccccc3c12 | -56.3% (active) | 11% | 73.1 | -22.2% (active) | 84.4 | 48 | -79.6% (active) | 46.3 | 18.7% | 27.9 | 90.8 | -87.1% (active) | -87.1% (active) | -74.1% (active) | -46.3% (active) | -92.1% (active) | -82.4% (active)
NCCCNc1nc2ccccc2c2c(=O)c3cc(C(F)(F)F)ccc3sc12 | -14.9% (active) | 0.22% (active) | 69.8 | -45% (active) | 84.3 | 34.8 | -72.4% (active) | 12.2 | -15.9% (active) | 27.2 | 87.7 | -80.9% (active) | -74.5% (active) | -49.4% (active) | -70.4% (active) | -84.6% (active) | -76.7% (active)
COc1c(N2CC3CCCN(C(C)=O)C3C2)c(F)cc2c(=O)c(C(=O)N[C@H]3C(O)[C@@H](O)C(CO)O[C@H]3O)cn(C3CC3)c12 (stereo not given in full) | 108% | 107% | 104 | 110% | 115 | 114 | 109% | 105 | 110% | 99.9 | 115 | 105% | 105% | 101% | 108% | 115% | 102%
C/C(=C(/c1ccccc1)c1ccc(N2C(=O)c3cccc4c(N5CCN(C)CC5)ccc(c34)C2=O)cc1)c1ccccc1 | -9.19% (active) | 83% | 91.9 | 56.6% | 106 | 69 | 82.7% | 97.9 | 84.9% | 65.3 | 99.6 | 88.2% | 80.2% | 59% | 49.4% | 99.8% | 79.8%
Cc1c(C(=O)NCCCc2ccccc2)sc2ncc(-c3ccc(Br)cc3)n12 | 106% | 105% | 107 | 111% | 99.5 | 100 | 112% | 104 | 107% | 103 | 110 | – | 105% | 94.3% | 104% | 110% | 100%
O=c1c2cc(F)ccc2sc2c(NCCO)nc3ccccc3c12 | 88.9% | 97.1% | 108 | 111% | 109 | 104 | 121% | 110 | 103% | 93.1 | 114 | 110% | 103% | 39.4% | 105% | 116% | 105%
O=C(CCN1C(=O)/C(=C/c2ccc(O)cc2)SC1=S)Nc1ccccc1 | 119% | 94.6% | 106 | 89.6% | 65.9 | 94.6 | 108% | 93.3 | 99.1% | 104 | 93.1 | – | 102% | 96.6% | 98.2% | 111% | 99.1%
CCCCCCCCCCCCCCCCCC1OCC(COC(=O)O[C@]2(CC)C(=O)OCc3c2cc2n(c3=O)Cc3cc4ccccc4nc3-2)O1 (stereo not given in full) | 8.38% (active) | 70.2% | 95.6 | 100% | 83.9 | 81.5 | 94.5% | 99.5 | 66.6% | 64.6 | 80 | 92.6% | 57.1% | – | 66.8% | 84.7% | 94.8%
